Results from PubChem BioAssay (NCI).
About 79,000 compounds went through this panel and 15% of them were active in at least one assay; those are over-represented in the sample as a whole. Active and inactive are the calls of the source. Cut-off read from the data, not from the text of the source: active = growth inhibition above about 70%; inactive = the rest.

How the values were obtained:
[1] = NCI Yeast Anticancer Drug Screen. Data for the rad52 strain (AID 147);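 note: 0% = growth of vehicle-treated control cultures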; details: S. cerevisiae rad52 mutant growth inhibition, active compounds read high
In short: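 Vehicle-treated cultures served as the reference for growth inhibition of compound-exposed yeast bearing a DNA repair mutation.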

[2] = NCI Yeast Anticancer Drug Screen. Data for the wt1 strain (AID 149);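 note: 0% = growth of vehicle-treated wt1 cultures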; details: S. cerevisiae wt1 strain (SPY 50644) growth inhibition, active compounds read high
In short: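 Growth inhibition read against vehicle controls after compound exposure of the wt1 yeast strain.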

[3] = NCI Yeast Anticancer Drug Screen. Data for the rad50EPP+ strain (AID 151);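 note: 0% = growth of vehicle-treated control cultures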; details: S. cerevisiae rad50 mutant strain, active compounds read high
In short: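 In this screen, rad50EPP+ yeast were exposed to compounds. Growth inhibition was scored against vehicle-treated controls.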

[4] = NCI Yeast Anticancer Drug Screen. Data for the rad50 strain (AID 155);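 note: 0% = growth of vehicle-only cultures of the same strain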; details: S. cerevisiae rad50 strain growth inhibition, active compounds read high
In short: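 Readout: growth inhibition relative to vehicle-treated cultures. Compound exposure was carried out in a genetically defined yeast strain deficient in DNA damage repair.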

[5] = NCI Yeast Anticancer Drug Screen. Data for the mec2-1 strain (AID 157); details: S. cerevisiae mec2-1 strain, active compounds read high
In short: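 Vehicle-treated cultures served as reference for growth inhibition of compound-exposed mec2-1 yeast.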

[6] = NCI Yeast Anticancer Drug Screen. Data for the rad14 strain (AID 159);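 note: 0% = growth of vehicle-treated control cultures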; details: S. cerevisiae rad14 strain growth inhibition, active compounds read high
In short: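 Growth inhibition vs vehicle controls; genetically altered yeast strain (DNA damage repair defect) treated with test compounds.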

[7] = NCI Yeast Anticancer Drug Screen. Data for the sgs1 mgt1 strain (AID 161);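 note: 0% = growth of cultures given vehicle only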; details: S. cerevisiae sgs1 mgt1 strain, active compounds read high
In short: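 Genetically altered yeast, compound exposure, growth inhibition relative to vehicle.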

[8] = NCI Yeast Anticancer Drug Screen. Data for the CLN2oe strain (AID 163);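 note: 0% = growth of vehicle-only control cultures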; details: S. cerevisiae CLN2oe strain, active compounds read high
In short: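 Inhibition relative to vehicle-treated yeast is reported. Cells: strain with genetic alteration in cell-cycle control, grown with compound.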

[9] = NCI Yeast Anticancer Drug Screen. Data for the cln2 rad14 strain (AID 165);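 note: 0% = growth equal to vehicle treated cultures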; details: S. cerevisiae cln2 rad14 strain, active compounds read high
In short: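 Each compound was tested on cln2 rad14 yeast. Inhibition of growth was calculated against vehicle-exposed controls.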

[10] = NCI Yeast Anticancer Drug Screen. Data for the bub3 strain (AID 167); details: S. cerevisiae bub3 mutant strain, active compounds read high
In short: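 Readout: yeast growth inhibition, expressed relative to vehicle-only wells. The test organism is a mutant strain from a panel with lesions in DNA repair or checkpoint genes.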

[11] = NCI Yeast Anticancer Drug Screen. Data for the wt2 strain (AID 169);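 note: 0% = growth of vehicle-treated yeast cultures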; details: S. cerevisiae wt2 strain growth inhibition, active compounds read high
In short: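 Inhibition of yeast growth was determined after compound treatment, normalised to controls receiving only vehicle.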

[12] = NCI Yeast Anticancer Drug Screen. Data for the mlh1 strain (AID 171);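 note: 0% = growth of vehicle-treated control cultures of the same strain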; details: S. cerevisiae mlh1 strain growth inhibition, active compounds read high
In short: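 Vehicle-normalised growth inhibition of a repair- or checkpoint-altered yeast strain following compound treatment.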

[13] = NCI Yeast Anticancer Drug Screen. Data for the mlh1 rad18 strain (AID 175); details: S. cerevisiae mlh1 rad18 strain growth inhibition, active compounds read high
In short: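 Vehicle-treated cultures served as the reference for growth inhibition in a yeast strain carrying DNA damage repair alterations exposed to each compound.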

[14] = NCI Yeast Anticancer Drug Screen. Data for the rad18 strain (AID 177); details: S. cerevisiae rad18 mutant growth inhibition, active compounds read high
In short: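 Test articles were incubated with altered yeast defective in DNA damage repair. Results are given as inhibition of growth versus vehicle.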

[15] = NCI Yeast Anticancer Drug Screen. Data for the mgt1 strain (AID 153); details: S. cerevisiae mgt1 mutant growth inhibition, active compounds read high
In short: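 mgt1 strain exposed; growth vs vehicle control recorded as inhibition.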

[16] = NCI Yeast Anticancer Drug Screen. Data for the sgs1 strain (AID 173);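 note: 0% = growth of vehicle-only control cultures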; details: S. cerevisiae sgs1 mutant, active compounds read high
In short: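 Screen format: yeast with repair or checkpoint alterations, compound exposure, growth read relative to vehicle.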

[17] = at 5.0 µM (retest, dose inferred, filed as 0.5)
[18] = at 50.0 µM (retest, dose inferred, filed as 5.0)

Measured: growth inhibition

CCCCCCCCCC/C=C\C(=O)O
active: [1]; at 100.0 µM 97% | [2]; at 100.0 µM 97% | [3]; at 100.0 µM 75% | [4]; at 50.0 µM 78% | [4]; at 100.0 µM 97% | [5]; [18] 74% | [5]; at 50.0 µM 79.8% | [5]; at 100.0 µM 95% | [6]; at 100.0 µM 98% | [7]; at 50.0 µM 88.5% | [8]; at 100.0 µM 97% | [9]; [18] 73% | [10]; [18] 73% | [10]; at 50.0 µM 85.8% | [10]; at 100.0 µM 97% | [11]; at 100.0 µM 97% | [12]; at 100.0 µM 97% | [13]; at 50.0 µM 73.8% | [14]; at 100.0 µM 97%
inactive: [1]; at 1.2 µM -3% | [1]; at 3.7 µM -1% | [1]; at 11.0 µM -9% | [1]; at 33.0 µM -13% | [2]; at 1.2 µM -12% | [2]; at 3.7 µM -18% | [2]; at 11.0 µM -35% | [2]; at 33.0 µM -23% | [3]; at 1.2 µM 0% | [3]; at 3.7 µM -1% | [3]; at 11.0 µM 0% | [3]; at 33.0 µM 62% | [4]; at 1.2 µM 15% | [4]; at 3.7 µM 10% | [4]; [17] 39% | [4]; at 11.0 µM -5% | [4]; at 33.0 µM 8% | [4]; [18] 68% | [5]; at 1.2 µM 4% | [5]; at 3.7 µM 5% | [5]; [17] 36% | [5]; at 11.0 µM -11% | [5]; at 33.0 µM 49% | [6]; at 1.2 µM -3% | [6]; at 3.7 µM -5% | [6]; at 11.0 µM -1% | [6]; at 33.0 µM 38% | [7]; [17] -18% | [7]; [18] 58% | [8]; at 1.2 µM 15% | [8]; at 3.7 µM 25% | [8]; at 11.0 µM 7% | [8]; at 33.0 µM -20% | [9]; [17] 67% | [9]; at 50.0 µM 46.5% | [10]; at 1.2 µM -6% | [10]; at 3.7 µM -15% | [10]; [17] -7% | [10]; at 11.0 µM -29% | [10]; at 33.0 µM -10% | [11]; at 1.2 µM -14% | [11]; at 3.7 µM -15% | [11]; at 11.0 µM -18% | [11]; at 33.0 µM -7% | [12]; at 1.2 µM -10% | [12]; at 3.7 µM -4% | [12]; at 11.0 µM -20% | [12]; at 33.0 µM 10% | [13]; [17] 37% | [13]; [18] 69% | [14]; at 1.2 µM 0% | [14]; at 3.7 µM 1% | [14]; at 11.0 µM -5% | [14]; at 33.0 µM 19%

c1ccc2c(c1)Oc1cccc3cccc-2c13
active: [4]; [17] 95% | [4]; [18] 98% | [13]; [17] 100% | [13]; [18] 99% | [14]; at 100.0 µM 71%
inactive: [1]; at 1.2 µM 5% | [1]; at 3.7 µM 3% | [1]; at 11.0 µM 5% | [1]; at 33.0 µM 38% | [1]; at 100.0 µM 58% | [2]; at 1.2 µM -11% | [2]; at 3.7 µM 1% | [2]; at 11.0 µM -8% | [2]; at 33.0 µM 3% | [2]; at 100.0 µM 10% | [3]; at 1.2 µM 11% | [3]; at 3.7 µM 8% | [3]; at 11.0 µM 34% | [3]; at 33.0 µM 43% | [3]; at 100.0 µM 63% | [15]; at 1.2 µM -1% | [15]; at 3.7 µM -8% | [15]; at 11.0 µM 1% | [15]; at 33.0 µM 16% | [15]; at 100.0 µM 27% | [4]; at 1.2 µM -2% | [4]; at 3.7 µM 8% | [4]; at 11.0 µM 5% | [4]; at 33.0 µM 23% | [4]; at 50.0 µM 67.2% | [4]; at 100.0 µM 62% | [6]; at 1.2 µM 0% | [6]; at 3.7 µM 6% | [6]; at 11.0 µM 21% | [6]; at 33.0 µM 36% | [6]; at 100.0 µM 39% | [7]; [17] 0% | [7]; [18] 43% | [7]; at 50.0 µM 47.6% | [8]; at 1.2 µM 18% | [8]; at 3.7 µM 16% | [8]; at 11.0 µM 8% | [8]; at 33.0 µM 14% | [8]; at 100.0 µM 18% | [9]; [17] 34% | [9]; [18] 20% | [9]; at 50.0 µM 25.4% | [10]; at 1.2 µM 6% | [10]; at 3.7 µM -6% | [10]; [17] -5% | [10]; at 11.0 µM -3% | [10]; at 33.0 µM 17% | [10]; [18] 55% | [10]; at 50.0 µM 56.4% | [10]; at 100.0 µM 36% | [11]; at 1.2 µM 2% | [11]; at 3.7 µM 0% | [11]; at 11.0 µM 1% | [11]; at 33.0 µM 15% | [11]; at 100.0 µM 36% | [12]; at 1.2 µM 7% | [12]; at 3.7 µM 15% | [12]; at 11.0 µM 14% | [12]; at 33.0 µM 31% | [12]; at 100.0 µM 52% | [16]; at 1.2 µM 11% | [16]; at 3.7 µM 13% | [16]; at 11.0 µM 13% | [16]; at 33.0 µM 39% | [16]; at 100.0 µM 60% | [13]; at 50.0 µM 42.7% | [14]; at 1.2 µM 22% | [14]; at 3.7 µM 26% | [14]; at 11.0 µM 25% | [14]; at 33.0 µM 56%

O=C(O)c1ccccc1-c1ccccc1C(=O)Nc1ccc2c(c1)Cc1ccccc1-2
inactive: [1]; at 1.2 µM 2% | [1]; at 3.7 µM 5% | [1]; at 11.0 µM 12% | [1]; at 33.0 µM 51% | [2]; at 1.2 µM 5% | [2]; at 3.7 µM 7% | [2]; at 11.0 µM 16% | [2]; at 33.0 µM 47% | [3]; at 1.2 µM -2% | [3]; at 3.7 µM 2% | [3]; at 11.0 µM 3% | [3]; at 33.0 µM 10% | [3]; at 100.0 µM 25% | [15]; at 1.2 µM 5% | [15]; at 3.7 µM 7% | [15]; at 11.0 µM 19% | [15]; at 33.0 µM 65% | [4]; at 1.2 µM 6% | [4]; at 3.7 µM 6% | [4]; [17] 0% | [4]; at 11.0 µM 23% | [4]; at 33.0 µM 49% | [4]; [18] 37% | [5]; at 1.2 µM 8% | [5]; at 3.7 µM 14%
active: [1]; at 100.0 µM 90% | [2]; at 100.0 µM 90% | [15]; at 100.0 µM 98% | [4]; at 50.0 µM 71.2% | [4]; at 100.0 µM 88%
